In PubChem BioAssay:
Activity calls are given as the source filed them.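 Rule for the calls: active = viability at or below 10% of carrier control in both of two separate runs; inconclusive = viability at or below 10% in only one of the two runs; inactive = the rest.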

test: reduced viability of SK-BR-3 breast cancer cells – cell-based, 24 h, human, pilot screen (AID 572); details: SK-BR-3 viability, CellTiter-Glo luminescence, at 10 µM, hits give low values;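 note: compound exposure lasted between 18 and 24 h rather than exactly 24 h; 100% = carrier-treated control wells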

Which viability does the source give for `CCC(c1nnnn1CCOC)N(Cc1ccc(C)cc1)Cc1cc2cc(OC)ccc2[nH]c1=O` (configuration not stated) here?
Its viability is 115% (inactive).

With `COc1ccccc1-c1nnc(SCc2ccccn2)n1C` as the molecule, how does the viability read?
Its viability is 94% (inactive).

Which viability does the source give for `CCCCOCCCNC(=O)c1ccccc1OCC` here?
The viability was 89% (inactive).

For `COCCOC(=O)C1=C(C)Nc2ncnn2C1c1ccc(F)cc1` (configuration not stated), which viability is on record?
Its viability is 90% (inactive).

For `CCCCOc1ccc(C(=O)Nn2cnnc2)cc1`, which viability is on record?
Its viability is 95.5% (inactive).

For `O=C(CNS(=O)(=O)c1ccc(Br)s1)N1CCN(c2ncccn2)CC1`, which viability is on record?
Its viability is 98.5% (inactive).

With `CCN(CC)CCCN(Cc1cc2cc(OC)ccc2[nH]c1=O)C(=O)Nc1ccccc1` as the molecule, how does the viability read?
The viability was 90% (inactive).

With `CN(C)CCCn1c(N)c(C#N)c2nc(C#N)c(C#N)nc21` as the molecule, how does the viability read?
The viability was 179% (inactive).

With `CCOC(=O)C(C)(C)Sc1nc2c(cnn2-c2ccc(C)cc2)c(=O)[nH]1` as the molecule, how does the viability read?
The viability was 99% (inactive).

With `COC(=O)c1ccc(CSc2nnc(-c3ccncc3)o2)o1` as the molecule, how does the viability read?
Its viability is 110% (inactive).

Which viability does the source give for `CC1(C)Cc2nc3oc4c(N(CCO)Cc5ccccc5)ncnc4c3cc2CO1` here?
The viability was 95.5% (inactive).

With `CCCCc1n[nH]c2c1C(=O)CC(C)(C)C2` as the molecule, how does the viability read?
Its viability is 73.5% (inactive).

For `CCOc1ccc(NC(=O)C2CC(=O)N(C(C)C)C2)cc1` (configuration not stated), which viability is on record?
Its viability is 103% (inactive).

For `C=C(C)CSc1nnc(-c2cccc(S(=O)(=O)N(C)C)c2)n1-c1cc(OC)ccc1OC`, which viability is on record?
The viability was 75% (inactive).

For `N#Cc1c(NC(=O)c2ccc(Br)o2)n(-c2ccccc2)c2nc3ccccc3nc12`, which viability is on record?
The viability was 86.5% (inactive).

Which viability does the source give for `CCCC(=O)Nc1cc(C)c(NC(=O)c2ccccn2)cn1` here?
Its viability is 90.5% (inactive).

Which viability does the source give for `CCOC(=O)c1sc2ncn(/N=C/N(C)C)c(=O)c2c1C` here?
The viability was 98% (inactive).
